{"source": "PubChem BioAssay AID720709", "about": "(National Center for Advancing Translational Sciences (NCATS), 2013)", "note": "The campaign covered roughly 360,000 compounds. About 520 (0.14%) were called active. Another 3% or so got no clear call; they are omitted. Shown is part of a subset that was picked to be rich in actives. Values without a mark were called inactive. Calls follow the shape of the dose curve; as a rule, active = well fitted inhibition curve with a large enough effect; inconclusive = small, poorly fitted or top-dose-only effect; inactive = no such curve, though single readings can be large or run the other way. Potency is read from the fitted curve at half-maximal effect."}
{"molecular_target": "Rap guanine nucleotide exchange factor 3 (Homo sapiens) (UniProt O95398)", "sequence (O95398 whole entry, looked up)": "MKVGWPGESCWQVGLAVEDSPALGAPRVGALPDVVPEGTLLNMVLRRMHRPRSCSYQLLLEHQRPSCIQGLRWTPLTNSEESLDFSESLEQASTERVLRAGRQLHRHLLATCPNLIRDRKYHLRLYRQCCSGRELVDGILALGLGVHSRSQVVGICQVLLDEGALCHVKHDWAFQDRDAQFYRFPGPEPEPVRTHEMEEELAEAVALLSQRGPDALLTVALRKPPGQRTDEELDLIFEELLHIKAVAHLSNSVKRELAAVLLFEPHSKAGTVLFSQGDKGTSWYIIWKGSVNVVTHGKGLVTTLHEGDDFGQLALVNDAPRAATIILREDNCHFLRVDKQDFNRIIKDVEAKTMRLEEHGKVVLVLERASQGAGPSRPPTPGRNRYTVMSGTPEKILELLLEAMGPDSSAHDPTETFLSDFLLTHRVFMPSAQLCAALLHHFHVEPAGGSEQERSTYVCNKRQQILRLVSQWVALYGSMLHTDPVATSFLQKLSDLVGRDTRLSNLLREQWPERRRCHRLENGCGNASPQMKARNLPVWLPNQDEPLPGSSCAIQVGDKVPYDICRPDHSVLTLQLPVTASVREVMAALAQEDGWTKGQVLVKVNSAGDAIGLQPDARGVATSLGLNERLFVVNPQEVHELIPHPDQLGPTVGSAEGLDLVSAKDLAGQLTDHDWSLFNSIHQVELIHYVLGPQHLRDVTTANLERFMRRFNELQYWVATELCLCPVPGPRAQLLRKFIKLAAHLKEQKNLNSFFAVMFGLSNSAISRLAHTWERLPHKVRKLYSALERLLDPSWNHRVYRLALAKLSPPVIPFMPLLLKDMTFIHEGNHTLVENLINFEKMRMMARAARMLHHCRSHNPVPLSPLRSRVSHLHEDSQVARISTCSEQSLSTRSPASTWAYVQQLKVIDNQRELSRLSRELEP", "test": "qHTS for Antagonist of cAMP-regulated guanine nucleotide exchange factor 3 (EPAC1): primary screen; also: nearly all actives have a fitted effect of over 50% in size;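 as to activity change, negative = inhibition: plate controls were vehicle for no effect and positive control for full effect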", "details": "EPAC1 GEF assay, Rap1b-BODIPY-GDP exchange fluorescence; series mostly up to 115 µM; activity change, negative = inhibition: at the top concentration", "text": "In multi-cellular eukaryotic organisms, the effects of cAMP are transduced by two ubiquitously-expressed intracellular cAMP receptors, the classic protein kinase A/cAMP-dependent protein kinase (PKA/cAPK) and the more recently discovered exchange protein directly activated by cAMP/cAMP-regulated guanine nucleotide exchange factor (EPAC/cAMP-GEF). Both PKA and EPAC are ubiquitously expressed in all tissues, and an increase in intracellular cAMP levels will lead to the activation of both PKA and EPAC. Therefore, careful dissections of the individual role and relative contribution of EPAC and PKA within the overall cAMP signaling in various model systems are critical for further elucidating the mechanism of cAMP signaling. To date no EPAC-specific antagonists and agonist, as well as isoform-specific agonists have been reported, and developing EPAC-specific pharmacological probes to determine the physiological functions that EPAC play in the overall cAMP-mediated signaling remains a major challenge within the research field. Furthermore, identified regulators of EPAC may lead to new mechanism-based therapeutic strategies specifically targeting the EPAC / cAMP-signaling components as EPAC has been implicated to play important roles in major human pathological conditions such as diabetes, heart disease, and cancer. This qHTS will be used to screen the Molecular Libraries Small Molecule Repository (MLSMR) as a concentration-titration series using the NCGC unique quantitative screening (qHTS) platform to find inhibitors for EPAC1. In addition, this assay will also be used as a counterscreen for the EPAC2 qHTS. This fluorescent based assay is developed and validated for EPAC1 that measures exchange using EPAC effector Rap1 complex with BODIPY-GDP, a GDP analog with a tethered fluorophores. Inhibitors are identified by monitoring the change in fluorescence signal as the exchanged free BODIPY-GDP has a reduced fluorescence compared to Rap1-bound BODIPY-GDP. Decrease in signal (inhibition) is the desired outcome for the EPAC1 antagonist while no activity in this assay is desired for the EPAC2 antagonist counterscreen. de Rooij, J., Zwartkruis, F. J., Verheijen, M. H., Cool, R. H., Nijman, S. M., Wittinghofer, A., and Bos, J.L. (1998) Nature 396, 474-477 [2] Kawasaki, H., Springett, G. M., Mochizuki, N., Toki, S., Nakaya, M., Matsuda, M., Housman, D. E., and Graybiel, A. M. (1998) Science 282, 2275-2279 NIH Chemical Genomics Center [NCGC] NIH Molecular Libraries Probe Centers Network [MLPCN] MLPCN Grant: NS066510 Assay Submitter (PI): Xiaodong Cheng, The University of Texas, Medical Branch\nBriefly, three uL of reagents (100 nM EPAC1, 250 nM RAP1B-BODIPY-GDP, 50 uM GDP) were dispensed into a 1536-well Greiner black solid-bottom medium binding assay plate. Controls and test compounds (23 nL) were transferred to the plate via a Kalypsys pin tool equipped with a 1536-pin array. The plates were centrifuged at 1,000 rpm for 15 seconds followed by 5 minute incubation at room temperature. The assay plates were read at 5 minute intervals for 30 minutes in the ViewLux plate reader using 480nm excitation and 540nm emission filters. The results were normalized to the […] positive control ATA and DMSO.", "units": {"activity change, negative = inhibition": "%"}}
{"smiles": "CCC(c1nc2ccccc2[nH]1)n1c(=O)c(-c2cccs2)nc2ccccc21", "note": "(centres undefined)", "activity change, negative = inhibition": 12.6}
{"smiles": "Oc1cccc2cc(-c3ccncc3)cnc12", "activity change, negative = inhibition": 3.21}
{"smiles": "O=c1ccc2c(-c3ccccc3S(=O)(=O)O)c3ccc(O)c(O)c3oc-2c1O", "Potency": "56.2 µM (active)"}
{"smiles": "CCN(CC)CCN(C)C(c1ccnc2ccccc12)c1nnnn1-c1ccc2c(c1)OCCO2", "note": "(centres undefined)", "activity change, negative = inhibition": -3.49}
{"smiles": "CCc1c(-c2ccc(F)cc2)ncn1Cc1cccc(-c2ccccc2)c1", "activity change, negative = inhibition": -18.4}
{"smiles": "COc1ccc(C(=O)C(OP(=O)(OC)OC)c2ccccc2OC)cc1", "note": "(centres undefined)", "activity change, negative = inhibition": -3.79}
{"smiles": "COC(=O)[C@@]12C[C@@H](CC(=O)NCCCCc3ccccc3)C(=O)N(CCc3ccc(OC)c(OC)c3)C1=CCC(C)(C)C2", "activity change, negative = inhibition": -23.2}
{"smiles": "COC(=O)C[C@H]1C=C[C@@H](NS(=O)(=O)c2ccc(C)cc2)[C@@H](CO)O1", "activity change, negative = inhibition": 14}
{"smiles": "COc1cccc(/C=N/Nc2ccc(S(=O)(=O)Nc3ccccc3C(=O)O)cc2[N+](=O)[O-])c1O", "Potency": "25.1 µM (active)"}
{"smiles": "COC(=O)[C@@]12C[C@@H](CC(=O)NCCCCc3ccccc3)C(=O)N(Cc3ccccc3)C1=CCC(C)(C)C2", "activity change, negative = inhibition": 0.731}
{"smiles": "O=C(NC1CCCC1)C1c2ccccc2OCC(=O)N1Cc1ccccc1", "note": "(centres undefined)", "activity change, negative = inhibition": -15.9}
{"smiles": "CCCCCCN1CCN(C2CN(Cc3cn(CCCCCC)nn3)S(=O)(=O)C2)CC1", "note": "(centres undefined)", "activity change, negative = inhibition": -19.2}
{"smiles": "CC(=O)C[C@@H]1OC[C@H](CO)N1S(=O)(=O)c1ccc(C)cc1", "activity change, negative = inhibition": 9.07}
{"smiles": "Cc1c(C(=O)OCC(=O)N2CCCC2=O)oc2ccccc12", "Potency": "79.4 µM (active)"}
{"smiles": "CCCCCNC(=O)C(c1ccc(OC)cc1)n1c(=O)c(-c2ccccc2)nc2ccccc21", "note": "(centres undefined)", "activity change, negative = inhibition": -4.26}
{"smiles": "N#Cc1c(-c2ccccc2)nc(SCc2cccc(C(F)(F)F)c2)[nH]c1=O", "Potency": "70.8 µM (active)"}
{"smiles": "CC(C)c1cc(Cn2c3ccccc3c(=O)n2C(C)Cn2cc(C3CC3)nn2)on1", "note": "(centres undefined)", "activity change, negative = inhibition": -18.3}
{"smiles": "COc1ccc(CC(N)c2csc(NC(=O)NC(c3ccccc3)c3ccccc3)n2)cc1", "note": "(centres undefined)", "activity change, negative = inhibition": -11.6}
{"smiles": "CN1OC[C@@H]2CN(S(=O)(=O)c3cccc4ccccc34)[C@H](c3ccc(N4CCCCC4)cc3)C[C@@H]21", "activity change, negative = inhibition": 1.95}
{"smiles": "CCOC(=O)[C@]12CCC=C1N(Cc1ccco1)C(=O)[C@H](CC(=O)N1CCSCC1)C2", "activity change, negative = inhibition": -20.2}
{"smiles": "O=C(OC1CC2CC1[C@H]1CCCCN1C2=O)N1CCOCC1", "note": "(some centres undefined)", "activity change, negative = inhibition": 2.08}
{"smiles": "COc1ccc(C(c2nnnn2C2CCCC2)N2CCN(C/C=C/c3ccccc3)CC2)cc1", "note": "(centres undefined)", "activity change, negative = inhibition": -1.03}
{"smiles": "Fc1cccc(Cc2c(-c3cccc(Cl)c3)nc3ccc(Br)cn23)c1", "activity change, negative = inhibition": -9.71}
{"smiles": "O=C(CCc1ccccc1Cl)Nc1ccc(S(=O)(=O)Nc2nccs2)cc1", "activity change, negative = inhibition": -9.94}
{"smiles": "CCOc1ncccc1C(=O)NNC(=O)c1cccc(S(=O)(=O)Nc2ccccc2OC)c1", "activity change, negative = inhibition": 11.9}
{"smiles": "C[N+](C)(C)CCNC(=O)c1c[nH]c2ccccc12", "activity change, negative = inhibition": -10.3}
{"smiles": "CCOC(=O)[C@]12CCCC=C1N(CCC1=CCCCC1)C(=O)[C@H](CC(=O)N1CCCCC1)C2", "activity change, negative = inhibition": 5.77}
{"smiles": "COc1cccc(/C=C(/CC(=O)Nc2ccc(N3CCOCC3)cc2)c2nc3ccccc3s2)c1", "activity change, negative = inhibition": 0.722}
{"smiles": "CN(C)S(=O)(=O)c1cccc(C(=O)OCC(=O)N2CCCC2=O)c1", "activity change, negative = inhibition": -1.48}
{"smiles": "COc1ccc(OC)c(CN2C(=O)CCC2(C)c2nnnn2Cc2ccccc2)c1", "note": "(centres undefined)", "activity change, negative = inhibition": 38.3}
{"smiles": "Cc1cccc(C)c1NC(=O)C(c1ccc(C(F)(F)F)cc1)n1c(=O)c(-c2ccco2)nc2ccccc21", "note": "(centres undefined)", "activity change, negative = inhibition": -14.7}
{"smiles": "CCC(C)CN1C(=O)CSCC1(C)C(=O)NCc1ccccc1", "note": "(centres undefined)", "activity change, negative = inhibition": -4.93}
{"smiles": "CC(=O)OCC(C)n1c(=O)c2ccccc2n1C(C)=O", "note": "(centres undefined)", "activity change, negative = inhibition": 14.3}
{"smiles": "COc1ccc(C(=O)NCC[N+](C)(C)C)cc1", "activity change, negative = inhibition": 4.59}
{"smiles": "CC(=O)N1Cc2cc(C(=O)NCc3cccc(F)c3)nc(-c3cccc(C4=CCCC4)c3)c2[C@H]1CCO", "activity change, negative = inhibition": -4.59}
{"smiles": "CCCCNC(=O)C[C@@H]1C[C@@]2(C(=O)OCC)CCC=C2N(Cc2ccco2)C1=O", "activity change, negative = inhibition": -9.69}
{"smiles": "CCCCCn1nnnc1C1c2ccccc2C(=O)N1Cc1ccco1", "note": "(centres undefined)", "activity change, negative = inhibition": 4.16}
{"smiles": "O=C(NCc1ccccc1)C1c2ccccc2OCC(=O)N1CCCN1CCOCC1", "note": "(centres undefined)", "activity change, negative = inhibition": -7.15}
{"smiles": "COC(=O)c1ccc2nc(-c3ccc(C)cc3)c(Cc3ccc(OC)cc3C)n2c1", "activity change, negative = inhibition": -20.7}
{"smiles": "COC(=O)c1ccc2nc(-c3ccc(F)cc3)c(Cc3ccc(C)cc3)n2c1", "activity change, negative = inhibition": 4.03}
{"smiles": "CC[C@@H]1CC2=C(C(=O)OC(C)(C)O2)[C@@H](CC)O1", "activity change, negative = inhibition": 2.98}
{"smiles": "CC1Cc2[nH][nH]c(=O)c2C(C2CCCC2)O1", "note": "(centres undefined)", "activity change, negative = inhibition": -1.95}
{"smiles": "COC(=O)[C@]12CCCCC=C1N(Cc1cccc3ccccc13)C(=O)[C@H](CC(=O)N1CCOCC1)C2", "activity change, negative = inhibition": -27.4}
{"smiles": "Cc1cccc(C)c1-n1nnnc1C1(C)CCC(=O)N1CCOc1ccccc1", "note": "(centres undefined)", "activity change, negative = inhibition": 14.7}
